# High-throughput results deposited in PubChem BioAssay by National Center for Advancing Translational Sciences (NCATS).
# VP16 counter – Gal4-VP16 reporter inhibition counter-screen; actives 3.5% (n = 310,000); Drosophila S2 Gal4-VP16 UAS-luciferase, luminescence, 20 h; Potency, µM (titrated, usually from 53.6 µM), without a hit: top-dose activity, negative = inhibition, actives largely listed as inhibitors;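 also: Gal4-VP16 expression switched on by copper sulfate through the metallothionein promoter; potency is read from the fitted curve at half-maximal effect; % is scaled to controls: 0 for no effect and ±100 for the full control effect; nearly all actives have a fitted effect of over 50% in size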
# RORgamma inh – blocks mouse ROR gamma transcriptional activity | actives 5.4% (n = 310,000) | Drosophila S2 Gal4-RORgamma UAS-luciferase reporter, 20 h | P51450 | AID 2551 | Potency, µM (highest dose often 53.6 µM), without a hit: top-dose activity change, negative = inhibition, most hits filed as inhibitors; also: potency is read from the fitted curve at half-maximal effect; % is scaled to controls: 0 for no effect and ±100 for the full control effect; nearly all actives have a fitted effect of over 60% in size
# Target sequence (P51450 whole entry, looked up, the tested form may be a part): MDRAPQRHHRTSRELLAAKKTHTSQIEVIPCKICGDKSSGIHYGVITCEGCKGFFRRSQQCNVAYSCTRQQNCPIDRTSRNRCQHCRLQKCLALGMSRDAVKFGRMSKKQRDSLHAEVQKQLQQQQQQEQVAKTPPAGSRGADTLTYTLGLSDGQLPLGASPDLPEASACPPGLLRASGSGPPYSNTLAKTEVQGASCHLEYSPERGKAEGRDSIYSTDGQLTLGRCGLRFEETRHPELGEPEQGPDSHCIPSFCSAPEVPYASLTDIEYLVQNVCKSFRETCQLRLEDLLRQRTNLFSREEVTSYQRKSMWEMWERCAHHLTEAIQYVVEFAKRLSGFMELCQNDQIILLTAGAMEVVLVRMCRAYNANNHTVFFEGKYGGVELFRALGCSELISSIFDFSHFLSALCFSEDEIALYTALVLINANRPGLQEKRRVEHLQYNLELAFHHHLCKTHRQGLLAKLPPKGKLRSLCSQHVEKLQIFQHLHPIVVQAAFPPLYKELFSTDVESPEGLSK
#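 Luciferase reporter read in Schneider cells carrying Gal4-RORγ (mouse) and UAS-Photinus luciferase; cells given compound 1 h before 700 uM copper sulfate induction, then incubated 20 h at ambient temperature.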
# Giardia killer – kills Giardia lamblia. Giardia lamblia trophozoite viability. activity change, % at 7.66 µM, hits read low. actives 0.15% (n = 340,000). AID 540267; in the data active = activity change below about -80%; inconclusive = between about -30% and that limit;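 also: parasites exposed to compound for two days anaerobically before the ATP read; % is scaled to controls: 0 for no effect and ±100 for the full control effect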
#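 ATP-content bioluminescence gauges trophozoite survival. Cells (100/well) receive compound and incubate anaerobically for 48 hrs at 37 deg C; detection reagent follows for 15-30 min at room temperature.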
# SW480 rereplic – DNA re-replication induction in SW480 cells; Potency, µM (doses to about 46.1 µM), for the others: top-dose re-replication activation, actives largely listed as activators; AID 624297; SW480 DNA re-replication, Hoechst DNA content imaging, 48 h; actives 1.8% (n = 340,000); also: potency is read from the fitted curve at half-maximal effect; % of control where 0% means no effect; nearly all actives have a fitted effect of over 55% in size
#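 Readout is total intensity of Hoechst-stained nuclei, excited at 405 nm and collected at 500-530 nm. Compound treatment lasted 48 hr at 37 C in 5% CO2 before staining.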
# BCR signal inh – blocks chronic active B-cell receptor signaling. ABC-DLBCL IkBa-CBG/CBR reporter, luminescence ratio, 4 h. Potency, µM (series often up to 46.1 µM), for the others: at the highest dose activity change, negative = inhibition, hits mostly inhibitors. actives 0.05% (n = 340,000); active = well fitted inhibition curve with a large enough effect in the signal ratio, with a control signal flat, not every such curve was filed as active; inconclusive = small, poorly fitted or top-dose-only effect, or effect the other way, or a change in a side signal; the % refers to the signal ratio;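 also: potency is read from the fitted curve at half-maximal effect; plate controls were basal doxycycline-induced cells for no effect and cells given 10 µM MG132 for full effect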
#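 TMD8 human ABC-DLBCL cells with doxycycline-inducible IκBα–green luciferase fusion and unfused red luciferase, in 0.5% FBS medium; compounds up to 46 uM, 4 h at 37C. Green/red luminescence ratio, filter-overlap corrected, fitted to concentration-response curves.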
# MCF10A rereplic – induces DNA re-replication in MCF 10a normal breast cells; AID 624296; Potency, µM (highest dose often 46.1 µM), for inactives: at the top dose activity, positive = re-replication, hits mostly activators; actives 2.9% (n = 350,000); MCF 10A DNA re-replication, Hoechst nuclear intensity, 48 h; also: potency is read from the fitted curve at half-maximal effect; % of control where 0% means no effect; nearly all actives have a fitted effect of over 50% in size
# * marks the source's active call; other numbers are inactive results; u = inconclusive; x = no result given; [ ] = another dose, or the depositor's remark. Compounds with a hit are over-represented: about 8.3% of the library has one in this group of screens. Unless noted, calls follow the shape of the dose curve; as a rule, active = well fitted curve in the direction sought with a large enough effect; inconclusive = small, poorly fitted or top-dose-only effect, or another doubt; inactive = no such curve, though single readings can be large; an effect the other way counts as inactive or inconclusive.
SMILES,VP16 counter,RORgamma inh,Giardia killer,SW480 rereplic,BCR signal inh,MCF10A rereplic
Oc1c(C(c2ccc(F)cc2)N2CCOCC2)sc2nc(-c3ccco3)nn12 (configuration not stated),x,x,x,x,9%,x
O=C(NCc1ccc(F)cc1)c1cc(-c2ccncc2)nc2ccccc12,11%,41%,-4,-93%,u,6%
Cc1ccccc1N(CC(=O)NCCSCc1ccccc1)S(C)(=O)=O,8%,31%,-5,44%,0%,2%
C=CCn1c(Cc2cccc3ccccc23)n[nH]c1=S,11µM*,4µM*,1,u,u,-1%
Cc1ccc(CN2CCN(Cc3ccco3)CC2)cc1,-4%,-13%,5,9%,6%,-4%
COc1cccc(-c2c(C(=O)N/N=C/c3ccc(C)s3)nnn2-c2nonc2N)c1,5.6µM*,2.5µM*,4,1%,4%,-11%
CSc1ccc(/C=C/C(=O)N2CCN(c3ccccn3)CC2)cc1,-27%,13µM*,-9,-2%,u,-7%
COc1ccc(-c2ccc([C@H]3[C@H]4C=CC[C@@H](C)[C@@H]4C(=O)N3Cc3ccccc3)c(F)c2)cc1,-11%,16%,16,u,12%,13µM*
Cc1ccc(Cl)cc1NC(=O)CSc1nnc(C)n1-c1ccccc1,5.6µM*,4µM*,-13,-1%,12%,0%
COc1ccc(C(=S)N2CCN(c3cccc(Cl)c3)CC2)c(OC)c1,-12%,-34%,-12,4.1µM*,u,7.3µM*
O=C1CCC(/C=C/c2ccccc2)=NN1Cc1ccccc1,0%,7%,9,-7%,-1%,0%
COCCN(C(=S)Nc1c(C)cc(C)cc1C)C(C)c1cccnc1 (configuration not stated),-5%,u,13,3%,1%,-2%
NC(=O)c1ccc(N=Cc2c(O)ccc3ccccc23)cc1,x,x,-14,4%,x,9%
Oc1ccc(C(=S)N2CCN(c3cccc(Cl)c3)CC2)cc1,-7%,18%,17,u,1%,u
CC(C)CN1C(=O)C(=O)N(CC(=O)c2ccc[nH]2)C1=O,x,x,-6,1%,5%,-5%
CO[C@H]1COC(=O)C/C=C\[C@@H](C)COC(=O)[C@H]2CCCN2C(=O)C/C=C\[C@H]1C,5%[10 µM],-29%[10 µM],x,x,x,x
CC(C)COc1ccc(-c2cc(C(=O)NN)[nH]n2)cc1,u,13µM*,-2,0%,-5%,18%
CCOC(=O)C1=C(c2ccccc2)O/C(=C(\C(=O)OC)C(F)(F)F)S1,-2%,4%,-3,-4%,21%,1%
O=S(=O)(Nc1cccc2cccnc12)c1ccc(Br)cc1,1.3µM*,0.56µM*,x,x,x,x
COc1cccc(/C=N/Nc2c(Cl)cncc2Cl)c1O,-12%,15%,-1,-3%,0%,u
COc1ccc(/C=C/C2=CC(C)(C)NC(=S)N2)cc1,2.5µM*,1.3µM*,2,9%,u,3%
CCn1nccc1C(=O)Nc1nc2ccccc2n1CCN1CCCCC1,u,16µM*,-26,11%[9.22 µM],u,u
Cc1ccc(-n2cc(C(=O)c3ccc(N4CCN(C)CC4)cc3)nn2)cc1Cl,4%,-2%,-10,-46%,0%,0.73µM*
CCOc1ccc(-c2c(C(=O)N/N=C/c3ccc(C)s3)nnn2-c2nonc2N)cc1,2.8µM*,2.2µM*,u,2%,23%,1%
Brc1ccc(C2Nc3cccc4cccc(c34)N2)o1,2%,3%,-18,1%,-6%,15µM*
SMILES,VP16 counter,RORgamma inh,Giardia killer,SW480 rereplic,BCR signal inh,MCF10A rereplic
COc1cccc([C@@H]2Oc3ccc(Br)cc3C(=O)[C@H]2OC(=O)NCc2ccco2)c1,-16%,u,x,x,x,x
O=C(Nc1cccc(-c2nc3ccccc3[nH]2)c1)c1cccc(NC(=O)c2ccco2)c1,u,u,-2,15µM*,u,u
COc1ccccc1NC(=O)c1cc(C(=O)Nc2ccccc2OC)cc([N+](=O)[O-])c1,u,23%,19,-4%,0%,u
COc1ccc(CC(=O)n2[nH]c(=O)cc(C)c2=O)cc1OC,u,11µM*,-2,223%,u,3%
CS(=O)(=O)c1ccccc1-c1csc(N2CCC(C(N)=O)CC2)n1,x,x,19,-7%,u,22%
N#Cc1c(N)n(-c2cccc(C(=O)O)c2)c2nc3ccccc3nc12,-4%,7%,1,u,-2%,21µM*
CCOc1ccccc1NC(=O)C(C)N1C(=O)c2ccccc2S1(=O)=O (configuration not stated),x,x,8,-6%,1%,5%
Cc1cc(C(=O)COC(=O)c2ccco2)c(C)n1Cc1ccco1,-9%,35%,5,u,0%,8%
O=c1c2ccccc2nc2n1C(CSCc1ccc(Cl)cc1Cl)CS2 (configuration not stated),22µM*,-2%,-8,-2%,5%,0%
Cc1ccccc1NC(=O)c1cccc2nc3ccccc3nc12,-5%,1%,-10,18µM*,11%,u
Cc1cc(C)c(OCCCCCn2ccnc2)c(C)c1,14µM*,11µM*,30,-2%,u,27%
Cc1ccc(OCCn2cc(C(=O)O)c3ccccc32)cc1,u,0%,7,-6%,-1%,-3%
S=c1[nH]nc(-c2ccco2)n1C1CCCCC1,u,10µM*,6,-12%,1%,6%
COC(C[C@@H]1O[C@@H]1C(=O)COCc1ccccc1)OC,-4%,-25%,1,4%,u,6%
CC(C)C(NS(=O)(=O)c1ccccc1)C(=O)N1CCN(C(=O)c2ccco2)CC1 (configuration not stated),5%,-11%,9,2%,9%,-10%
